Compound activity: PubChem, National Center for Advancing Translational Sciences (NCATS)
LmPK inh: inhibitors of Leishmania mexicana pyruvate kinase; 290,000 compounds, 0.37% hits; Potency, µM (series often up to 57.5 µM), inactives show at the top dose activity change, negative = inhibition, actives largely listed as inhibitors; Q27686; AID 1721; purified LmPK, Kinase-Glo ATP luminescence, 1 h
Target sequence (Q27686 whole entry, looked up): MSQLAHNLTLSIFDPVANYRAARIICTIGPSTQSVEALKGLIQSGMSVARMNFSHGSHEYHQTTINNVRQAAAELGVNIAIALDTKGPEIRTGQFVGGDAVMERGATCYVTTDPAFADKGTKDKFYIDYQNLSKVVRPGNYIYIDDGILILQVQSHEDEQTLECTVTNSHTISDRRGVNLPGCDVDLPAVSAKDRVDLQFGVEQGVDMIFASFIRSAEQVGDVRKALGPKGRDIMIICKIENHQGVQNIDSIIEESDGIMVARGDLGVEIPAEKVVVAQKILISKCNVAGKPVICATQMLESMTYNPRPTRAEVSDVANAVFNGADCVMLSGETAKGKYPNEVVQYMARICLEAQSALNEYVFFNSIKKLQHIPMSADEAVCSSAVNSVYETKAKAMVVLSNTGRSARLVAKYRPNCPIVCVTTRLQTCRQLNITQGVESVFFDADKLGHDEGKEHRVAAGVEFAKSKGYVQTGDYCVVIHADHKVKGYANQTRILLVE
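Purified LmPK (0.1 nM) with 0.5 mM PEP and 0.1 mM ADP in imidazole buffer pH 7.2 with MgCl2/KCl, 1 h at room temperature. ATP formed was read by luciferase luminescence and normalized to no-enzyme and uninhibited controls.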
RE007 growth inh: less growth of the S. pombe RE007 Vpr strain. S. pombe RE007 Vpr strain, BacTiter-Glo ATP luminescence, 24 h. 360,000 compounds, 0.21% hits. AID 651644. Potency, µM (highest dose often 92.2 µM), for inactives: at the highest dose activity change, negative = less growth, hits mostly inhibitors; active = well fitted falling curve with a large enough effect; inconclusive = small, poorly fitted or top-dose-only effect; inactive = no such curve, though single readings can be large or run the other way; also: nearly all actives have a fitted effect of over 50% in size
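Fission yeast strain RE007, carrying one chromosomally integrated HIV-1 vpr copy, was seeded at OD 0.01 in PMG+AL medium with 23 nL pinned compound. After 24 h at 30 °C and 99% humidity, viability was read by BacTiter-Glo luminescence.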
TbPYK inhibitor: T. brucei pyruvate kinase inhibition. Q57TT1. TbPYK enzyme, Kinase-Glo Plus ATP luminescence, 45 min. Potency, µM (top dose mostly 76.8 µM), without a hit: top-dose activity, negative = inhibition, actives largely listed as inhibitors. 410,000 compounds, 0.12% hits; also: nearly all actives have a fitted effect of over 50% in size
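Readout: single end-point luminescence (Kinase-Glo Plus, 10 min). Reaction conditions were TbPYK/substrate plus 130 uM ADP, 45 min at RT, pH 7.2 TEA buffer. No-enzyme wells served as controls, and data were normalized before concentration-response fitting.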
Sm TGR block: blocks Schistosoma mansoni thioredoxin glutathione reductase; 360,000 compounds, 3% hits; AID 485364; Potency, µM (top dose mostly 114 µM), for inactives: at the highest dose activity change, negative = inhibition, hits mostly inhibitors; purified TGR, DTNB reduction, TNB absorbance 405 nm; also: nearly all actives have a fitted effect of over 60% in size
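Kinetic colorimetric format: TGR-catalysed, NADPH-driven DTNB reduction monitored via TNB absorbance. Enzyme dispensed at 20 nM; compound exposure 15 min at room temperature before reaction start.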
Starred values were filed as active, the others as inactive; ? = inconclusive; . = no result shown; [ ] = dose if it differs, or a comment. Most compounds without a hit are left out; they make up all but 3% or so of the library. Unless noted, calls follow the shape of the dose curve; as a rule, active = well fitted curve in the direction sought with a large enough effect; inconclusive = small, poorly fitted or top-dose-only effect, or another doubt; inactive = no such curve, though single readings can be large; an effect the other way counts as inactive or inconclusive. % is scaled to controls: 0 for no effect and ±100 for the full control effect; potency is read from the fitted curve at half-maximal effect.

SMILES	LmPK inh	RE007 growth inh	TbPYK inhibitor	Sm TGR block
O=C(/C=C/c1ccco1)OCc1nnc(-c2ccccc2)o1	14.4%	-11.8%	-2.8%	14.1µM*
O=S(=O)(Nc1ccc(O)c2ccccc12)c1ccc(F)cc1	.	4.9%	-8.4%	.
O=C(CN1C(=O)c2cccnc2Oc2ccc(Cl)cc21)N1CCCCCC1	4.0%	1.5%	-3.5%	9.0%
Cc1[nH]n(-c2ccccc2)c(=O)c1C(C[N+](=O)[O-])c1ccccc1Cl (stereo not given)	-1.4%	31.6µM*	-8.7%	28.6%
O=C1NC(=O)C(=C/C=C/c2coc3ccc(Br)cc3c2=O)C(=O)N1	12.4%	.	.	0.794µM*
CN(Cc1ccon1)C(=O)CC1C(=O)NCCN1Cc1ccc(Cl)c(F)c1 (stereo not given)	-4.6%	-8.6%	-7.7%	35.5µM*
Cc1ccc(NC(=O)Nc2nnc(N3CCCC3)s2)cc1C	.	.	3.3%	-7.3%
COc1ccccc1-c1cc(C(F)(F)F)nc(S(=O)(=O)CCCC(=O)N2CCOCC2)n1	3.2%	-3.1%	0.2%	31.6µM*
CC1CCc2c(sc(NC(=O)Cn3nc(C(=O)O)c4ccccc4c3=O)c2C#N)C1 (stereo not given)	0.3%	13.8%	-9.4%	28.2µM*
O=C(NCCc1ccccc1)c1ccc(Nc2nc3ccccc3n3nnnc23)cc1	.	.	-1.7%	7.8%
CCc1ccc(S(=O)(=O)Nc2ccc(O)c3ccccc23)cc1	?	.	-2.0%	10µM*
COC(=O)CSc1nc2c(c(-c3ccc(O)cc3)c1C#N)CCCC2	1.4%	44.5%	-1.4%	.
O=C(Nc1ccc(F)cc1)N1CCN(c2ncccn2)CC1	-9.8%	-0.5%	-13.1%	0.0%
Cc1ccc(-n2c(=O)c3oc4ccccc4c3n(CC(=O)Nc3ccccc3)c2=O)cc1C	.	.	-11.9%	-1.4%
Cc1nc2ccccc2c(=O)n1/N=C/c1ccc([N+](=O)[O-])o1	5.9%	.	.	14.1µM*
Cc1cc2c(s1)c1c(C)nn(Cc3ccccc3F)c(=O)c1n2C	.	.	.	-4.8%
COc1ccc(NC(=O)c2c(NCc3cccs3)sc3c2CCCC3)cc1	.	.	?	31.6µM*
CC(=O)Nc1ccc(S(=O)(=O)NCc2ccc3[nH]c(C)cc3c2)cc1	-0.1%	-1.9%	5.9%	?
O=C(c1ccc(O)c(Br)c1)c1cc(Br)ccc1O	.	63.1µM*	-9.6%	.
Cn1cnc(C(=O)N2CCN(C(=O)OC(C)(C)C)CC2)c1C(=O)N1CCN(C(=O)OC(C)(C)C)CC1	.	2.3%	3.8%	22.4µM*
COc1cccc(NC(=O)N(C)C[C@H]2OCc3cnnn3CCCC(=O)N([C@H](C)CO)C[C@@H]2C)c1	.	1.3%	-1.9%	.
O=[N+]([O-])c1cc(S(=O)(=O)N2CCCC2)ccc1O	1.6%	12.0%	0.1%	2.6%
Cc1ccc(/C=c2\sc3n(c2=O)CN(c2cccc(Br)c2)CN=3)o1	2.9%	4.1%	-4.7%	25.1µM*
O=C(CCCc1ccccc1)NCCc1ccccc1	-0.9%	3.0%	-3.4%	-0.8%
COc1ccc(N2CCN(S(=O)(=O)c3ccc4c(c3)NC(=O)CC(=O)N4)CC2)cc1	8.4%	-7.2%	7.2%	11.2µM*
SMILES	LmPK inh	RE007 growth inh	TbPYK inhibitor	Sm TGR block
Cc1cc2nc3c(=O)[nH]c(=O)nc-3n(CC(O)C(O)C(O)COP(=O)(O)O)c2cc1C (stereo not given)	.	.	-5.4%	.
COc1ccc(NC(=O)CCS(=O)(=O)c2nc(-c3ccc4c(c3)OCO4)cc(C(F)(F)F)n2)cc1	.	.	5.5%	79.4µM*
NCCNC(=O)c1ccc(Cl)cn1	.	.	5.8%	.
COc1ccc(-c2noc(CN(C)Cc3ccc(C)o3)n2)cc1	-0.1%	-7.2%	2.8%	35.5µM*
CCN1CCN(c2ccc(Cl)cc2NC(=O)c2ccc(-n3nc(C)cc3C)cc2)CC1	.	0.6%	5.1%	-6.6%
COc1ccc(/C(N)=N/OC(=O)c2ccco2)cc1	11.2µM*	-22.3%	-19.6%	18.1%
CCOC(=O)c1cnc2ccc(C(=O)OC)cc2c1NCCN1CCOCC1	-4.2%	-14.1%	0.0%	31.6µM*
O=C(C1=C[C@@H]2[C@H]3C(=O)N(c4ccccc4)C(=O)[C@H]3[C@@H](C(=O)c3ccc(Cl)cc3)N2C=C1)c1ccccc1	0.3%	.	.	14.1µM*
Cc1ccc(NC(=O)Cn2c(=O)ccc3cc(S(=O)(=O)N4CCC(C)CC4)ccc32)cc1C	.	.	3.0%	-0.5%
O=c1c2c3c(sc2nc2n1CCC2)CCCCC3	0.9%	-32.8%	-5.1%	.
CC(C)Cn1c(-c2ccco2)nc2c(c(=O)c3ccccc3n2C)c1=O	0.7%	.	.	-21.0%
CCc1ccc(S(=O)(=O)Nc2cc(SCC(=O)O)c(O)c3ccccc23)cc1	?	-16.5%	?	6.31µM*
COc1ccc(-n2nc([N+](=O)[O-])c(=NCCc3ccc(OC)c(OC)c3)n2O)cc1	-1.8%	31.5%	2.2%	35.5µM*
O=C(Nc1ccccc1)Nc1ccc(C(=O)N2CCOCC2)cc1	12.6µM*	-25.1%	?	14.0%
COc1cccc(NC(=O)C2C3C=CC(O3)C2C(=O)NCc2cccnc2)c1 (stereo not given)	5.2%	-10.7%	0.5%	50.1µM*
CCOCCCNC(=O)C(=O)Nc1c2c(nn1-c1ccc(OC)cc1)CSC2	.	.	0.0%	-2.1%
CCOc1ccccc1N(C)C(=O)c1sc2nc3n(c(=O)c2c1C)CCCC3	.	.	-2.3%	-29.1%
CC1CCCN(CC(O)CN2CCN(CC(O)CN3CCCC(C)C3)C(C)C2)C1 (stereo not given)	.	-20.6%	-1.4%	.
COc1ccc2oc(C(=O)N3CCN(c4ncccn4)CC3)c(C)c2c1	-2.4%	-4.1%	10.3%	-9.5%
S=C1SCN(Cc2ccco2)CN1Cc1ccco1	-5.7%	35.5µM*	-8.7%	0.0%
CC(=O)c1cccc(NC(=O)c2noc3c2CSc2ccccc2-3)c1	.	.	-3.1%	11.2µM*
O=C(O)c1nn(-c2ccccc2-c2n[nH]c(=O)[nH]c2=O)c(=O)[nH]c1=O	5.7%	.	.	11.2µM*
COc1ccc(S(=O)(=O)Nc2cccc(-c3ccc(N4CCCCCC4)nn3)c2)cc1	.	.	-7.0%	34.3%
CCCOc1ccc(N2C(=O)CC(NCCc3ccc(S(N)(=O)=O)cc3)C2=O)cc1 (stereo not given)	2.4%	?	-6.1%	44.7µM*
CCOc1ccc(N2C(=O)CC(NCCNc3ccc([N+](=O)[O-])cn3)C2=O)cc1 (stereo not given)	-1.8%	-18.8%	-0.8%	7.08µM*
